Assay results as given in PubChem BioAssay (NCI).
This is part of a sample that, as a whole, favours compounds with a hit. Of some 83,000 tested, about 20% had one in any assay.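 Growth was measured after 48 h exposure to one concentration of compound in 96-well plates. Values under 10 count as active.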 Activity calls are given as the source filed them.

What was measured:
Test in all cases: NCI-60 one-dose screen, 48 h (100 = growth as untreated, 0 = no growth, -100 = all killed)
NCI-H23 lung = details: 10 µM unless noted
NCI-H322M lung = details: 10 µM unless noted
HOP-62 NSCLC = details: 10 µM unless noted
NCI-H460 lung = details: 10 µM unless noted
HOP-92 NSCLC = details: 10 µM unless noted
NCI-H522 lung = details: 10 µM unless noted
786-0 renal = details: 10 µM unless noted
COLO 205 colon = details: 10 µM unless noted
DU-145 prostate = details: 10 µM unless noted
K-562 leukemia = details: 10 µM unless noted
MDA-MB-231 breast = details: 10 µM unless noted
RXF 393 renal = details: 10 µM unless noted
SF-268 CNS = details: 10 µM unless noted
SF-295 CNS = details: 10 µM unless noted
SF-539 CNS = details: 10 µM unless noted
UACC-257 melanoma = details: 10 µM
M14 melanoma = details: 10 µM unless noted
A549/ATCC NSCLC = details: 10 µM unless noted
MALME-3M melanoma = details: 10 µM unless noted
NCI-H226 lung = details: 10 µM unless noted

Measured: growth

Cn1c(C(N)=O)cc2c1-c1nc(NC3CCCCC3)ncc1CCC2
inactive: NCI-H23 lung 93.7% | NCI-H322M lung 110% | HOP-62 NSCLC 90% | NCI-H460 lung 94.3% | NCI-H522 lung 94.9% | 786-0 renal 91.2% | COLO 205 colon 113% | DU-145 prostate 103% | K-562 leukemia 101% | MDA-MB-231 breast 78.4% | RXF 393 renal 59.5% | SF-268 CNS 84.8% | SF-295 CNS 91.3% | SF-539 CNS 80.6% | UACC-257 melanoma 106% | M14 melanoma 109%
active: HOP-92 NSCLC 6.02%

CCN(CC)CCCNc1nc(C)cc(Nc2ccc3nc(C)cc(N)c3c2)n1
inactive: NCI-H23 lung 93% | NCI-H322M lung 95.5% | HOP-62 NSCLC 81% | NCI-H460 lung 110% | HOP-92 NSCLC 97.5% | NCI-H522 lung 93.3% | A549/ATCC NSCLC 81% | 786-0 renal 97.8% | COLO 205 colon 97.4% | DU-145 prostate 116% | K-562 leukemia 106% | MALME-3M melanoma 107% | MDA-MB-231 breast 103% | RXF 393 renal 117% | SF-268 CNS 92.9% | SF-295 CNS 95.1% | SF-539 CNS 103% | M14 melanoma 96.6%

CNC(C)=O
inactive: NCI-H23 lung 95.3% | NCI-H322M lung 92% | HOP-62 NSCLC 94.4% | NCI-H460 lung 106% | HOP-92 NSCLC 103% | NCI-H522 lung 89% | A549/ATCC NSCLC 92.1% | 786-0 renal 106% | COLO 205 colon 98.8% | DU-145 prostate 99.5% | K-562 leukemia 90.3% | MALME-3M melanoma 86.1% | RXF 393 renal 105% | SF-268 CNS 98.4% | SF-295 CNS 93.7% | SF-539 CNS 89.8% | UACC-257 melanoma 102% | M14 melanoma 108%

O=C(Nc1ccc(I)cc1)c1cccc([N+](=O)[O-])c1O
inactive: NCI-H322M lung 20.9% | HOP-62 NSCLC 23.5% | NCI-H460 lung 17.5% | A549/ATCC NSCLC 14.5% | 786-0 renal 16.6% | DU-145 prostate 32.5% | K-562 leukemia 14.7% | MDA-MB-231 breast 16.8% | RXF 393 renal 31.1% | SF-268 CNS 24.1% | SF-539 CNS 14.8% | M14 melanoma 15.7%
active: NCI-H23 lung -6.76% | HOP-92 NSCLC -4.99% | NCI-H522 lung 1.75% | COLO 205 colon 7.78% | MALME-3M melanoma -4.07% | SF-295 CNS 4.77%

COC1=CC(c2ccc[nH]2)=N/C1=C\c1[nH]c(C)c(C(=O)CCCCC(=O)Nc2ccccc2)c1C
active: NCI-H460 lung -38.8% | HOP-92 NSCLC -71.4% | NCI-H522 lung -45.3% | A549/ATCC NSCLC -21.4% | DU-145 prostate 6.29% | MDA-MB-231 breast -10.1% | RXF 393 renal -63.9% | SF-295 CNS -2.61%
inactive: NCI-H23 lung 34.4% | NCI-H322M lung 87.3% | HOP-62 NSCLC 80.7% | 786-0 renal 93.5% | COLO 205 colon 67.1% | K-562 leukemia 62.4% | MALME-3M melanoma 87.7% | SF-268 CNS 44.1% | SF-539 CNS 78.6% | UACC-257 melanoma 74.4% | M14 melanoma 13.1%

O=C(/C=C/CN1CCCCC1)Nc1cc2c(Nc3ccc(F)c(Cl)c3F)ncnc2cc1OCCOC(F)F
inactive: NCI-H23 lung 26.3% | HOP-62 NSCLC 20.6% | NCI-H460 lung 21.7% | A549/ATCC NSCLC 18.2% | 786-0 renal 10.7% | COLO 205 colon 24.8% | DU-145 prostate 17.6% | MALME-3M melanoma 25.8% | SF-268 CNS 16.1% | SF-295 CNS 28.1% | SF-539 CNS 16.8% | M14 melanoma 34.2%
active: NCI-H322M lung 5.03% | HOP-92 NSCLC -39.2% | NCI-H522 lung -32% | K-562 leukemia 7.24% | MDA-MB-231 breast -4.23% | RXF 393 renal -17.1%

CCn1c(=O)c2c(=O)c3c4c(oc3oc2c2ccccc21)C(=O)c1ccccc1C4=O
inactive: NCI-H23 lung 66.8% | NCI-H322M lung 97.7% | NCI-H460 lung 83.7% | HOP-92 NSCLC 50.8% | NCI-H522 lung 65.5% | A549/ATCC NSCLC 82.4% | 786-0 renal 105% | COLO 205 colon 110% | DU-145 prostate 92.4% | K-562 leukemia 28.6% | MALME-3M melanoma 113% | RXF 393 renal 106% | SF-268 CNS 84.3% | SF-295 CNS 95.1% | SF-539 CNS 89.9% | UACC-257 melanoma 90.6% | M14 melanoma 89.8%
active: MDA-MB-231 breast 6.33%

CN(C)CCCNC(=O)C(c1ccccc1)c1ccccc1
inactive: NCI-H226 lung 106% | NCI-H322M lung 102% | HOP-62 NSCLC 103% | NCI-H460 lung 112% | HOP-92 NSCLC 98% | NCI-H522 lung 89.9% | A549/ATCC NSCLC 89.9% | 786-0 renal 102% | COLO 205 colon 106% | DU-145 prostate 115% | K-562 leukemia 95.2% | MALME-3M melanoma 104% | MDA-MB-231 breast 102% | RXF 393 renal 116% | SF-268 CNS 107% | SF-295 CNS 102% | SF-539 CNS 99.4%

CCO/C=N/NC(=O)c1ccncc1
inactive: NCI-H23 lung 102% | NCI-H322M lung 107% | HOP-62 NSCLC 103% | NCI-H460 lung 104% | HOP-92 NSCLC 104% | NCI-H522 lung 98% | A549/ATCC NSCLC 106% | 786-0 renal 105% | COLO 205 colon 110% | DU-145 prostate 105% | K-562 leukemia 108% | MALME-3M melanoma 106% | MDA-MB-231 breast 109% | RXF 393 renal 109% | SF-268 CNS 101% | SF-295 CNS 116% | SF-539 CNS 111% | M14 melanoma 114%

CNC(=O)c1cc(Oc2ccc3c(c2)sc2nc(-c4ccc(Cl)cc4)cn23)ccn1
inactive: NCI-H23 lung 72.6% | NCI-H322M lung 92.9% | HOP-62 NSCLC 62.5% | NCI-H460 lung 81.8% | HOP-92 NSCLC 76.8% | NCI-H522 lung 61.7% | A549/ATCC NSCLC 79.4% | 786-0 renal 77.9% | COLO 205 colon 114% | DU-145 prostate 96.3% | K-562 leukemia 85.8% | MALME-3M melanoma 72.7% | MDA-MB-231 breast 77% | RXF 393 renal 83.5% | SF-268 CNS 63.3% | SF-295 CNS 80.1% | SF-539 CNS 76% | M14 melanoma 94.7%

CC/C=C\C[C@H]1C/C=C2/C(=O)C(Cl)=C[C@@H]2C/C=C\CCCC(=O)O1
active: NCI-H23 lung -34.1% | NCI-H322M lung 0.0936% | HOP-62 NSCLC -14.8% | NCI-H460 lung -43% | HOP-92 NSCLC -56.8% | NCI-H522 lung -60.6% | A549/ATCC NSCLC -9.19% | 786-0 renal -80.7% | COLO 205 colon -59.9% | DU-145 prostate -91% | K-562 leukemia -11.6% | MALME-3M melanoma -42.6% | MDA-MB-231 breast -13% | RXF 393 renal -90.1% | SF-268 CNS -55.4% | SF-295 CNS -63% | SF-539 CNS -72.6% | M14 melanoma -47.1%

O=P([O-])(O)OP(=O)([O-])O.[NH-][C@H]1CCCC[C@@H]1[NH-].[OH-].[OH-].[Pt+4]
inactive: NCI-H23 lung 102% | NCI-H322M lung 115% | HOP-62 NSCLC 111% | NCI-H460 lung 106% | HOP-92 NSCLC 114% | NCI-H522 lung 93.4% | A549/ATCC NSCLC 92.1% | 786-0 renal 107% | COLO 205 colon 110% | DU-145 prostate 109% | K-562 leukemia 110% | MALME-3M melanoma 111% | MDA-MB-231 breast 107% | RXF 393 renal 115% | SF-268 CNS 101% | SF-295 CNS 87.1% | SF-539 CNS 105% | M14 melanoma 120%

O=C(Cc1c(F)cccc1Cl)Nc1ccc(S(=O)(=O)Nc2ncccn2)cc1
inactive: NCI-H23 lung 97.6% | NCI-H322M lung 116% | HOP-62 NSCLC 96.2% | NCI-H460 lung 114% | HOP-92 NSCLC 91.1% | NCI-H522 lung 104% | A549/ATCC NSCLC 110% | 786-0 renal 103% | COLO 205 colon 105% | DU-145 prostate 104% | K-562 leukemia 89.7% | MALME-3M melanoma 124% | MDA-MB-231 breast 109% | RXF 393 renal 38.1% | SF-268 CNS 116% | SF-295 CNS 92.5% | SF-539 CNS 96.5% | M14 melanoma 110%

OCc1c(-c2ccccc2)nc2sccn12
active: HOP-92 NSCLC -8.39%
inactive: NCI-H23 lung 81.9% | NCI-H322M lung 105% | HOP-62 NSCLC 95.5% | NCI-H460 lung 106% | NCI-H522 lung 105% | A549/ATCC NSCLC 101% | 786-0 renal 101% | COLO 205 colon 110% | DU-145 prostate 109% | K-562 leukemia 123% | MALME-3M melanoma 109% | MDA-MB-231 breast 109% | SF-268 CNS 102% | SF-295 CNS 112% | SF-539 CNS 73.7% | M14 melanoma 102%

COc1cccc(-c2nc3sccn3c2-c2ccnc(NCCNS(=O)(=O)c3ccccc3)n2)c1
inactive: NCI-H23 lung 65.8% | NCI-H322M lung 81.7% | HOP-62 NSCLC 114% | NCI-H460 lung 62.4% | HOP-92 NSCLC 62.6% | NCI-H522 lung 49.5% | A549/ATCC NSCLC 64.8% | 786-0 renal 56.7% | DU-145 prostate 65.8% | K-562 leukemia 36.9% | MALME-3M melanoma 66.6% | MDA-MB-231 breast 63.5% | RXF 393 renal 64.2% | SF-268 CNS 62.7% | SF-295 CNS 63.6% | SF-539 CNS 79.9% | UACC-257 melanoma 81.4% | M14 melanoma 35.8%

c1ccc2c(c1)Oc1ccccc1C2C1c2ccccc2Oc2ccccc21
inactive: NCI-H23 lung 90.6% | NCI-H322M lung 94.1% | HOP-62 NSCLC 89.6% | NCI-H460 lung 95.9% | HOP-92 NSCLC 94.8% | NCI-H522 lung 87.6% | A549/ATCC NSCLC 88.3% | 786-0 renal 94.1% | COLO 205 colon 99.5% | DU-145 prostate 93.6% | K-562 leukemia 93.6% | MALME-3M melanoma 108% | MDA-MB-231 breast 93.1% | RXF 393 renal 94.2% | SF-268 CNS 97.2% | SF-295 CNS 96.1% | SF-539 CNS 96.5% | M14 melanoma 99.1%

COc1cccc(/C=C2\SC(N3CCN(c4ccccn4)CC3)=NC2=O)c1
inactive: NCI-H23 lung 95.5% | NCI-H322M lung 88.8% | HOP-62 NSCLC 93.6% | NCI-H460 lung 107% | HOP-92 NSCLC 92.7% | NCI-H522 lung 71.6% | A549/ATCC NSCLC 94.5% | 786-0 renal 108% | DU-145 prostate 101% | K-562 leukemia 82.2% | MALME-3M melanoma 96.8% | MDA-MB-231 breast 99.2% | RXF 393 renal 113% | SF-268 CNS 102% | SF-295 CNS 98.6% | SF-539 CNS 110% | UACC-257 melanoma 101% | M14 melanoma 103%
